Assay outcomes (PubChem)
Only some compounds are listed: those with a hit (about 2.9% of all), similar ones and a draw of the others.
KDM5B inh – blocks human KDM5B histone demethylase activity; Q9UGL1; KDM5B demethylase, FDH-coupled NADH fluorescence (FDH is formaldehyde dehydrogenase); Potency, µM (highest dose often 57.7 µM), hits mostly inhibitors; hit rate 2.6% among 220,000; AID 1347165; further: potency means the concentration at half of the fitted maximal effect; 0% is about no effect; nearly all actives have a fitted effect of over 70% in size
Target sequence (Q9UGL1 whole entry, looked up): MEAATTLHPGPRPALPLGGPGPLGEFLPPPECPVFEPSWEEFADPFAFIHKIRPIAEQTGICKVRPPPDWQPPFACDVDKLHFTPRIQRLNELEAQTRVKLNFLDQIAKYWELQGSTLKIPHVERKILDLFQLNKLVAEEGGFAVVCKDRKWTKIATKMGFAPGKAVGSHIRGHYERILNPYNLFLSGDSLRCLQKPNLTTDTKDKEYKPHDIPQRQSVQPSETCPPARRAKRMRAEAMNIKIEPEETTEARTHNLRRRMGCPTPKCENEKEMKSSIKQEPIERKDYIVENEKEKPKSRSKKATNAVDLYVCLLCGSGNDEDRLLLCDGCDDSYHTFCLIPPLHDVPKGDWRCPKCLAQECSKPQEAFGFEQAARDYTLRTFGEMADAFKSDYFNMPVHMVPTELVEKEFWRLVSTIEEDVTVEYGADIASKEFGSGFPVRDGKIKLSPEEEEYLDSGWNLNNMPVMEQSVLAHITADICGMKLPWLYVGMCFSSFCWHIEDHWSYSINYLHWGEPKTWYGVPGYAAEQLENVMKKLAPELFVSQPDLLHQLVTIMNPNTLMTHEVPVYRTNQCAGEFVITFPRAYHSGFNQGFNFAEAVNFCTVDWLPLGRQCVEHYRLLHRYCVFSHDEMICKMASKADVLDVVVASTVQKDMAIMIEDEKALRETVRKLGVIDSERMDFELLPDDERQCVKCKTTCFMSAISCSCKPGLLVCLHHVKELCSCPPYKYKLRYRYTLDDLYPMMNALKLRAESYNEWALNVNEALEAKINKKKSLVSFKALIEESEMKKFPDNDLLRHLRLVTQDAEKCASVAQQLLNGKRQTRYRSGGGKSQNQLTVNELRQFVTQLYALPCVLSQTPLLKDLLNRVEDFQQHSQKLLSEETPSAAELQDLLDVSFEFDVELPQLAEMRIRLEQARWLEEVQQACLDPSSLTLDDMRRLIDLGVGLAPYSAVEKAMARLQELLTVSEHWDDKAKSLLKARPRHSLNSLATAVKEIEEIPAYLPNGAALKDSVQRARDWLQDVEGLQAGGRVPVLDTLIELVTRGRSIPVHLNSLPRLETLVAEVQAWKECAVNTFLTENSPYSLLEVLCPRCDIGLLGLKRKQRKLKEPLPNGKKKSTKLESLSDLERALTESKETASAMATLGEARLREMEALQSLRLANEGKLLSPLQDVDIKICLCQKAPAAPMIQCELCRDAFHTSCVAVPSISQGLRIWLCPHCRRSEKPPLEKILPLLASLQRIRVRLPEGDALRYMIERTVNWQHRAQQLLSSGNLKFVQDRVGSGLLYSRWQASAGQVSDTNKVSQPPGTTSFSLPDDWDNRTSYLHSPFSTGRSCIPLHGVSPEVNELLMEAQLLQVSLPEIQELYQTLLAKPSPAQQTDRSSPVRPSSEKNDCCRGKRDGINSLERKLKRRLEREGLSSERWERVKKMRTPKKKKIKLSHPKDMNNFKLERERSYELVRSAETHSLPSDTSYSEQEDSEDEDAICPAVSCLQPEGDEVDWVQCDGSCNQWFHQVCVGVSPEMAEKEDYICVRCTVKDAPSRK
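Here, H3K4me3 peptide (12.5 µM in substrate mix) is demethylated by KDM5BΔAP, 200 nM final, after 10 min compound exposure. Formaldehyde product is coupled through FDH (0.25 U/mL in mix) to NADH fluorescence; 30-min ΔRFU feeds dose-response curves.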
SNCA expr inhib – inhibitors of alpha-synuclein (SNCA) gene expression. HEK-293 SNCA-luciferase knock-in, luminescence, 24 h. hit rate 0.17% among 140,000. Potency, µM (doses to about 57.2 µM), for inactives: at the top dose activity change, negative = inhibition, most hits filed as inhibitors;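 further: potency means the concentration at half of the fitted maximal effect; plate controls were DMSO cells for no effect and cell-free wells for full effect; nearly all actives have a fitted effect of over 45% in size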
SNCA viab count – reduces viability of HEK-293 SNCA reporter cells; HEK-293-SNCA-luc viability, GF-AFC fluorescence, 24 h; AID 1671193; Potency, µM (doses to about 57.1 µM), for the others: top-dose activity change, negative = cytotoxicity, usual class: cytotoxic; hit rate 0.12% among 150,000;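 further: potency means the concentration at half of the fitted maximal effect; 0% = DMSO-treated cells and -100% = medium-only wells without cells; nearly all actives have a fitted effect of over 30% in size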
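Cytotoxicity counterscreen: after 24 h compound treatment of genome-edited SNCA-luciferase HEK-293 cells, live-cell protease substrate GF-AFC read by fluorescence after 30 min; activity scaled between DMSO (0%) and medium-only (-100%), curves Hill-fitted.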
IP6K1 inh – inhibitors of human IP6K1; IP6K1 kinase, ADP-Glo luminescence, 2 h; hits give low values; activity change, % (series mostly up to about 58 µM); hit rate 0.81% among 140,000; AID 1645851; in the data active means activity change below about -25%; further: on the % scale 0 is the no-effect control and ±100 the full control effect
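ADP-Glo luminescence measures ADP made by human IP6K1 during a 2 h RT reaction with ATP/IP6 (mix at 1.3 mM/130 uM); top library doses 57.5 and 19.1 uM final.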
An asterisk follows results filed as active; i = inactive; ? = inconclusive; / = not tested or not shown; ! = not confirmed by another sample; [ ] = dose if it differs, or a comment. Unless noted, the call rests on the fitted dose curve; in most records, active means well fitted curve in the direction sought with a large enough effect; inconclusive means small, poorly fitted or top-dose-only effect, or another doubt; inactive means no such curve, though single readings can be large; an effect the other way counts as inactive or inconclusive.

SMILES	KDM5B inh	SNCA expr inhib	SNCA viab count	IP6K1 inh
CC1(COc2ccccc2)COc2ccc(C(=O)NCCc3ccccc3)cc2N1 (stereo not drawn)	?	-28.3%[87.6 µM]	-1.0%[87.6 µM]	-0.3
O=C(Cc1ccc2c(c1)OCO2)N1CCNc2cnc(Nc3cccc(C(F)(F)F)c3)nc2C1	14.1µM*	?	-4.8%	-8.9
CC(NC(=O)C1CCC1)C(=O)N1CCN(c2ccccn2)CC1 (stereo not drawn)	22.4µM*	-15.0%	15.2%	2.3
N#Cc1cccc(-c2ccnc(N[C@H]3CO[C@H]4[C@@H]3OC[C@H]4OC(=O)Nc3ccccc3)n2)c1	i	68.8%	-2.2%	8.2
COC(=O)COc1ccc(-c2nnc(Nc3ccc(O)cc3)c3ccccc23)cc1	?	28.2µM*	?	18.3
O=C(NC1CC1)c1cnn2ncccc12	31.6µM*	-28.3%[87.6 µM]	2.3%[87.6 µM]	3.3
O=C(c1n[nH]c2c1CCCC2)N1CCc2nc3cc[nH]n3c(=O)c2C1	?	3.7%	-2.1%	0.0
CC1(COc2ccccc2)COc2ccc(C(=O)NCCc3ccccn3)cc2N1 (stereo not drawn)	31.6µM*	-29.9%[87.6 µM]	-6.9%[87.6 µM]	10.5
COc1ccc(CN2CCNC(=O)C2CC(=O)NCc2ccco2)c(F)c1 (stereo not drawn)	10µM*	7.8%	1.7%	4.3
CC1(C(=O)NCc2cnccn2)CCc2cnc(NCc3ccccc3)nc21 (stereo not drawn)	?	?	0.2%[87.6 µM]	7.9
Cc1ccc(NC(=O)O[C@@H]2CO[C@H]3[C@@H]2OC[C@@H]3Nc2nccc(-c3ccccc3)n2)cc1	28.2µM*	152.5%[87.6 µM]	-2.6%[87.6 µM]	4.0
O=C(NCc1ccc(Cl)cc1)C1CCc2nnc(-c3cccc(C(F)(F)F)c3)n21 (stereo not drawn)	/	-13.3%	1.8%	11.5
CSc1ccc(NC(=O)c2cc3c(N4CCSCC4)nc(C)cn3n2)cc1	i	3.2%	-15.5%	9.6
CCN1CCN(CCOc2ccc3cc(-c4ccc(OC)cc4)c(=O)oc3c2)CC1	i	/	/	/
COc1ccc2c(c1)c(CN1CCOCCNC(=O)CC1)cn2C(C)C	20µM*	-4.3%	-4.5%	10.5
Cc1ccc(C)c(NC(=O)COC(=O)Cn2cnc3c2c(=O)n(C)c(=O)n3C)c1	i	/	/	/
Cc1cc(C(=O)NCC(C)C)c2c(C3CCCN3)noc2n1 (stereo not drawn)	i	10.9%	-4.8%	0.1
COCCCNC(=O)c1cn2ccnc(-c3ccc(OC)cc3)c2n1	25.1µM*	-0.7%	-15.1%	18.8
CC1(COCC2CC2)COc2ccc(C(=O)NCc3cccc(F)c3)cc2N1 (stereo not drawn)	39.8µM*	2.9%[87.6 µM]	-10.8%[87.6 µM]	12.7
O=C1Nc2ccccc2CN(CC2CCCC2)C12CCNC2 (stereo not drawn)	89.1µM*	29.5%	-11.6%	-18.4
COc1ccc(-c2ccnc(N[C@H]3CO[C@H]4[C@@H]3OC[C@@H]4NC(=O)CCC(=O)O)n2)cc1	?	1.2%[87.6 µM]	3.5%[87.6 µM]	-8.5
O=S(=O)(c1ccccc1)c1nc(-c2ccc(F)cc2)oc1NCc1ccccc1	?	39.8%	-5.1%	9.8
CCNC(=O)O[C@@H]1CO[C@H]2[C@@H]1OC[C@@H]2Nc1nccc(-c2cccs2)n1	28.2µM*	3.1%[87.6 µM]	-8.0%[87.6 µM]	-6.9
COCCNc1ncc(-c2cccc(OC)c2)c2c1OCC2	35.5µM*	134.5%[87.6 µM]	7.4%[87.6 µM]	7.7
O=C(C1CCN(c2nc3ncccc3o2)CC1)N1CCN(c2ncccn2)CC1	/	-7.0%	-4.1%	7.8
SMILES	KDM5B inh	SNCA expr inhib	SNCA viab count	IP6K1 inh
O=C(O)CCCC(=O)Nc1cccc(C(=O)N2CCCCC2)c1	i	/	/	/
O=c1c2cc(-c3ccc(F)cc3)nn2ccn1CC(O)c1ccc2c(c1)OCO2 (stereo not drawn)	31.6µM*	9.1%	2.5%	0.0
Cc1cc(-c2nc3ccncc3[nH]2)c(C)o1	31.6µM*!	93.6%[87.6 µM]	-7.5%[87.6 µM]	8.0
CCn1nc(C(=O)Nc2nc3ccccc3n2CC)c2ccccc2c1=O	i	/	/	/
O=c1ccc(N2CCC(NS(=O)(=O)c3ccccc3Cl)CC2)nn1CC1CC1	?	?	?	-2.7
Cc1cn2nc(C(=O)NCc3ccc(F)cc3)cc2c(N(C)Cc2ccccc2)n1	25.1µM*	-20.4%	-20.1%	11.4
COCCNC(=O)c1ccc2c(c1)N(C)C(CC(=O)Nc1ccc(N)nc1)CO2 (stereo not drawn)	22.4µM*	6.5%	-2.6%	8.7
O=C(CCC1CCN(c2cc(NC3CC3)ncn2)CC1)Nc1ccccc1	i	?	10.9%	15.1
COc1ccc(-c2cc(C(=O)NCc3c(C)cc(C)[nH]c3=O)c3c(c2)N(C(C)C)CCO3)cc1	31.6µM*	-29.2%	-10.5%	-17.2
CC(=O)Nc1ccc(CN2CCC[C@H]2c2nc(-c3ccc(N4CCC(C(N)=O)CC4)nc3)no2)cc1	?	-10.0%	6.9%	0.9
O=C(NCc1ccc(C(F)(F)F)cc1)C1CN(C2CCCC2)C(=O)N1 (stereo not drawn)	/	-3.5%	1.9%[12.5 µM]	-10.0
N#Cc1nc(-c2ccc(OCc3ccc(Cl)cc3)cc2)oc1NCc1ccco1	i	/	/	/
O=C(Nc1c(NC2CCCCC2)c2ccccc2oc1=O)c1cccs1	i	/	/	/
CCC(C)NC(=O)C1CCCN1c1nccc(Nc2ccccc2F)n1 (stereo not drawn)	/	1.4%	-4.0%[12.5 µM]	-3.1
CCOC(=O)CN1CCN(C(=O)CCc2cc3cc(OC)ccc3[nH]c2=O)CC1	31.6µM*	?	?	23.2
O=C(N[C@H](Cc1ccccn1)C1CC(O)C1)c1n[nH]c2c1CCCC2 (stereo partly drawn)	i	-16.0%	-0.7%	12.9
O=C(Nc1ccc(Cl)nc1)c1cc2cccnn2n1	35.5µM*	73.2%[87.6 µM]	-2.5%[87.6 µM]	8.3
O=C(Nc1ccccc1)c1sc(NCCc2ccccc2)nc1-c1ccc([N+](=O)[O-])cc1	i	/	/	/
CCCCCCCNC(=O)CCC(=O)NCCC	i	/	/	/
CN1Cc2cccn2CC1CNC(=O)NC1CCCCC1 (stereo not drawn)	28.2µM*	2.4%	-7.1%	-5.4
Cc1ccc2c(CN3c4ccc(S(N)(=O)=O)cc4CC3C)cc(=O)oc2c1C (stereo not drawn)	i	/	/	/
Cc1noc(-c2cn(C3CCN(C(=O)c4ccc[nH]4)C3)nn2)n1 (stereo not drawn)	i	19.7%	16.5%	3.9
Cc1cc(CN2CCC3(CC2)CN(C2CCC2)CC3CO)n(C)n1 (stereo not drawn)	17.8µM*	-28.8%	-4.3%	4.9
O=C(NCc1ccc(Cl)cc1)c1ccc2nc(-c3ccnc(Cl)c3)oc2c1	/	-7.2%[87.6 µM]	-0.4%[87.6 µM]	13.3
COc1c/c(=C2\C=c3ccccc3=N2)[nH]/c1=C\c1[nH]c(C)cc1C	/	/	4.74µM*	-12.0
COC(=O)CNC(=O)c1cc(-c2ccc(Cl)cc2Cl)c2nncn2n1	44.7µM*	-8.0%	-3.6%	6.4
Cc1ccc2c(C(=O)N3CCN(c4ccccc4F)CC3)cc(NC(=O)C(C)C)cc2n1	?	-27.5%	-2.6%	6.1
CCCn1cc(CNC(=O)c2ccc3c(c2)n(CC)c(=O)c2ccnn23)c(C)n1	22.4µM*	16.8%	2.5%	27.3
O=C(NC1CCCc2c1[nH]c1ccccc21)c1n[nH]c2c1CCCC2 (stereo not drawn)	14.1µM*	30.0%	-18.0%	-13.3
CCc1ccc(NC(=O)N2CCc3c(c4ccccc4n3C)C2)cc1	28.2µM*	29.9%	5.4%	-2.3
